Source: PubChem BioAssay AID588342 (National Center for Advancing Translational Sciences (NCATS), 2011)
Among all 360,000 compounds or so, about 25,000 (6.9%) were called active. Another 9% or so got no clear call; they are omitted. Calls come from the whole dose curve; as a rule, active = well fitted inhibition curve with a large enough effect; inconclusive = small, poorly fitted or top-dose-only effect; inactive = flat fitted curve, though single readings scatter. This excerpt belongs to a sample that is enriched for actives.

target: Luciferin 4-monooxygenase (Photinus pyralis) (UniProt P08659); experiment: qHTS profiling assay for firefly luciferase inhibitor/activator using purifed enzyme and Km concentrations of substrates (counterscreen for miR-21 project); conditions: purified FLuc, luminescence inhibition; series mostly up to 57.5 µM; activity change, negative = inhibition: at the top concentration; note: nearly all actives have a fitted effect of over 55% in size;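 for activity change, negative = inhibition: plate controls were vehicle for no effect and reference inhibitor for full effect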
Summary of the method: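 Purified P. pyralis luciferase (10nM final) with 10uM D-luciferin and 10uM ATP (Km levels) in 50mM Tris acetate pH 7.5, 10mM Mg acetate, 0.01% Tween-20, 0.05% BSA; qHTS 6-point titration, ~60 µM downward; luminescence read.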
Potency is the fitted concentration of half-maximal effect.

Sequence of Luciferin 4-monooxygenase (Photinus pyralis) (P08659 whole entry, looked up): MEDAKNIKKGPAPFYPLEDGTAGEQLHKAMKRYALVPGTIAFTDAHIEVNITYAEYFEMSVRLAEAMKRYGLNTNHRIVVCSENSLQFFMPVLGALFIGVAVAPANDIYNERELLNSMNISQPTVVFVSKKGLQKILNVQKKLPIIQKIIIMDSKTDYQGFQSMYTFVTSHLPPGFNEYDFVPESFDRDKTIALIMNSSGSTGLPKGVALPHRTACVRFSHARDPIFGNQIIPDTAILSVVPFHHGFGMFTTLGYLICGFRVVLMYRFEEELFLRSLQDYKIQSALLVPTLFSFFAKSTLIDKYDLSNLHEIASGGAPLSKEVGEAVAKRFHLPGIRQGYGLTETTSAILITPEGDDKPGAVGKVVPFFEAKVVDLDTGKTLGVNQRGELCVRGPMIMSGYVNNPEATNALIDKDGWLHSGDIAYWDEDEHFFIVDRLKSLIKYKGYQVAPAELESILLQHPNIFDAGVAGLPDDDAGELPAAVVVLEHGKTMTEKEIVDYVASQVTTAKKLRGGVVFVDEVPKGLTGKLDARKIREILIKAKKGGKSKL

SMILES | Potency | activity change, negative = inhibition
CCOC(=O)c1scc(-c2ccc(C)cc2)c1S(=O)(=O)Nc1cc(C)ccc1C | – | -14.5% (inactive)
C=CCN(CC=C)C(=O)CN1C(=O)c2ccccc2C1=O | – | -1.87% (inactive)
O=C(COc1ccccc1O)NC1CCCC1 | – | -1.18% (inactive)
CCc1cc2c(cc(C(=O)OC)n2Cc2nc(-c3ccc(C)cc3)oc2C)s1 | – | 4.94% (inactive)
Cc1ccnc(N2CCCC(C(=O)NC3CC3)C2)n1 (stereo not given) | – | 0.897% (inactive)
COCn1c(COc2ccccc2)nc2ccccc21 | 16.9 µM (active) | –
CCOC(=O)c1cnc2c(c(C)nn2CC)c1Cl | – | 1.72% (inactive)
CC(=O)c1sc(N)nc1C | – | 2.76% (inactive)
Cc1n[nH]c(=O)n1-c1ccc(C(C)C)cc1 | – | -3.32% (inactive)
O=C(CCN1c2ccccc2Sc2ccccc21)Nc1ccccc1 | – | -1.69% (inactive)
Cc1ccc(S(=O)(=O)N2CCC(C(=O)OCC(=O)N(C)c3ccccc3)CC2)cc1C | – | 9.29% (inactive)
COc1ccccc1C1=CC(=O)C[C@H](c2ccc(F)cc2)C1 | – | 9.97% (inactive)
O=C(Nc1ccc2c(c1)OCO2)c1ccc(N2C(=O)c3ccccc3C2=O)cc1 | – | -1.23% (inactive)
COc1ccc(NC(=O)N2CCCC2C(=O)NCc2ccccc2Cl)cc1 (stereo not given) | – | -4.96% (inactive)
CN(c1ccc2nc3ccccc3c(=O)n2n1)C1CCCCC1 | 0.169 µM (active) | –
Cc1ccc(C)c(C(C)NC(=O)C2CCCO2)c1 (stereo not given) | – | -0.0636% (inactive)
Cc1ccc(Cl)cc1N1CCN(C(=O)CN2C(=O)COc3ccc(S(=O)(=O)N4CCOCC4)cc32)CC1 | – | -0.641% (inactive)
Cc1ccccc1C(=O)Nc1sc2c(c1C(=O)N1CCC(C)CC1)CCCC2 | – | -1.02% (inactive)
Cc1ccc2nc(-c3ccc(SCC(=O)Nc4cc(C)on4)nc3)[nH]c2c1 | 0.757 µM (active) | –
COc1ccc(NC(=O)c2cccc3c2C(=O)N(CC2CCCO2)C3)cc1OC (stereo not given) | 26.9 µM (active) | –
CC(Oc1ccc(Br)cc1)C(=O)NC1CCCCCC1 (stereo not given) | – | -13% (inactive)
CCN(CC)CCNC(=O)Cn1ncc2c3ccccc3n(Cc3ccccc3C)c2c1=O | – | 1.71% (inactive)
S=C(NCCc1ccccc1)NCc1ccccc1Cl | – | -5.36% (inactive)
O=C(NC1CC1)c1ccc(-c2ccccc2)cc1 | 16.9 µM (active) | –
Cc1nnsc1C(=O)NCc1c(F)cccc1Cl | – | -1.24% (inactive)

SMILES | Potency | activity change, negative = inhibition
COc1ccc(CNC(=O)C2CCN(C(=O)c3ccccc3)CC2)cc1 | – | 3.37% (inactive)
O=C(Nc1ccc2c(c1)OCCO2)c1ccc(Cl)c(S(=O)(=O)N2CCCCC2)c1 | 13.5 µM (active) | –
COc1ccc(-c2c(-c3cc(OC)cc(OC)c3)n(C)c3ccc(-c4ccn[nH]4)cc23)cc1 | – | -0.353% (inactive)
CSc1ccccc1OCc1cc(C(=O)N2C[C@H]3CC[C@H]2C3)no1 | 10.7 µM (active) | –
CC1CCN(S(=O)(=O)c2ccc3c(c2)N(CC(=O)NCc2ccccc2Cl)C(=O)CO3)CC1 | – | -0.34% (inactive)
Cc1ccc(C)c(NC(=O)Cn2ccn(-c3ccc(F)cc3)c(=O)c2=O)c1 | – | 4.99% (inactive)
Cc1cc(/C=C2/C(=N)N3C(=NC2=O)SN=C3S(C)(=O)=O)c(C)n1-c1ccccc1 | 0.536 µM (active) | –
CC1CCN(S(=O)(=O)c2ccc3c(c2)N(CC(=O)NCCc2ccccc2)C(=O)CO3)CC1 | – | -2.8% (inactive)
Cc1ccnc(SCC(N)=O)n1 | – | -2.98% (inactive)
C=CCc1cccc2cc(C(=O)OCC)c(=O)oc12 | – | -15.5% (inactive)
CCCCCCn1cc(C(=O)O)c(=O)c2cc(F)c(N3CCCCC3)cc21 | – | 1.99% (inactive)
c1csc(-c2nnc(COc3ncnc4sccc34)o2)c1 | – | 4% (inactive)
CN1CCN(c2ccc(NC(=O)c3ccc4c(c3)OCCO4)cc2Cl)CC1 | 4.78 µM (active) | –
Cc1cc(=O)oc(C)c1C(=O)Nc1cnc2ccccc2c1 | – | -0.785% (inactive)
COc1ccc2cc(C3=CC(=O)C[C@H](c4ccc5c(c4)OCO5)C3)ccc2c1 | – | 3.7% (inactive)
COc1ccc(CNc2nc(-c3ccc(Cl)cc3)nn2S(=O)(=O)c2ccc(C)cc2)cc1 | – | -0.551% (inactive)
Clc1ccc(-c2cc(-c3ccccn3)on2)c(Cl)c1 | 0.0757 µM (active) | –
Cc1ccc(SCC(=O)c2cc(C)c(OC(=S)N(C)C)c(C)c2)cc1 | 8.49 µM (active) | –
Cc1ccc2nc(-c3ccccn3)cc(C(=O)Nc3ccc4c(c3)OCO4)c2c1 | – | -4.26% (inactive)
CCOc1ccccc1/C=N/Nc1nc2ccccc2o1 | – | -1.3% (inactive)
O=C(CNC(=O)c1ccc(Br)o1)Nc1ccccc1 | – | -1.97% (inactive)
Cc1cc([N+](=O)[O-])ccc1NC(=O)C1CCCO1 (stereo not given) | – | -6.26% (inactive)
Cc1ccc2c(c1)c1c(c(=O)n(-c3ccccc3)c(=O)n1CC(=O)c1ccc(Cl)cc1)n2C | – | -3.33% (inactive)
CCOC(=O)c1[nH]c(C)c(CCC(=O)NCc2ccccc2C)c1C | – | -6.99% (inactive)
COc1cc(CN(CC2CCCO2)C(=O)c2ccccc2F)cc(OC)c1OC (stereo not given) | – | -0.254% (inactive)
